# According to PubChem BioAssay AID995 (National Center for Advancing Translational Sciences (NCATS), 2007):
# The whole screen tested about 72,000 compounds, of which about 710 (0.99%) were called active. About 7% were inconclusive and are not listed. Shown is part of a subset that was picked to be rich in actives. A call without a number means that no potency is given here. Values without a mark were called inactive. Calls follow the shape of the dose curve; as a rule, active = well fitted inhibition curve with a large enough effect; inconclusive = small, poorly fitted or top-dose-only effect; inactive = no such curve, though single readings can be large or run the other way.
# Experiment: qHTS Assay for Inhibitors of the ERK Signaling Pathway using a Homogeneous Screening Assay; also: nearly all actives have a fitted effect of over 55% in size
# Details: HEK293-V1b, vasopressin-stimulated pERK AlphaScreen; series mostly up to 57.5 µM
# Excerpt: qHTS Assay for Inhibitors of the ERK Signaling Pathway using a Homogeneous Screening Assay; also: nearly all actives have a fitted effect of over 55% in size
# NIH Chemical Genomics Center [NCGC]
# NIH Molecular Libraries Screening Centers Network [MLSCN]
# Assay Submitter (PI): Dr. Wei Zheng, NCGC/NIH
# The Ras/extracellular-signal-regulated kinase (ERK) mitogen activated protein (MAP) kinase signaling pathway (ERK1/2 cascade) plays is a key role in transmitting signals from the cell surface to the nucleus (Nishida and Gotoh 1993; Chang and Karin, 2001). The cascade is initiated by the small G-protein Ras, which recruits Raf […], where activation occurs. Alternatively, this pathway can be activated by elevating intracellular cAMP.
# Activation of the ERK pathway is essential in increased cell division and cell survival. Sustained and constitutive activation of the ERK pathway, however, has been linked to uncontrolled cell proliferation, increased cell survival, and tumor progression. Thus, the ERK has been as an attractive target for cancer chemotherapy in the past few years (Sebolt-Leopold and Herrera, 2004). Given its physiological and pathological importance, assessment of ERK phosphorylation has been broadly performed in both basic research and drug discovery. Most assays for the measurement of ERK phosphorylation use the antibody-based detection methods, such as western blot and ELISA. These assays require multiple reagent additions with cell wash steps and are not suitable for high throughout screening.
# The current cell-based ERK phosphorylation assay was performed using AlphaScreen platform. AlphaScreen is a two bead-based proximity-dependent chemical energy transfer luminescent assay platform. The assay reagents (ERK SureFire(TM) kit) were supplied from TGR BioSciences (Australia). In the presence of specific antibodies, phosphorylated ERK will bring "donor" and "acceptor" beads to a proximity range (<200 nm), and subsequently lead a chemical luminescent reaction upon exciting donor beads with 680 nm laser. To exclude the assay-related false positives, we used a biotinylated rabbit IgG to perform counter-screen. The biotinylated antibody mimics the phosphorylated ERK1/2 for bringing streptavidin coated beads and protein-A coated beads to a proximity range for the AlphaScreen detection.
# NCGC Assay Protocol Summary:
# HEK293 cells stably expressing type-1 vasopressin receptor (V1b) were maintained in DMEM medium (Invitrogen, Carlsbad, CA) at 37C under a humidified atmosphere containing 5% CO2 and 95% air. The medium contained 10% FBS, 2 mM L-glutamine, non-essential amino acid, pyruvate and 50 U/ml penicillin and 50 ug/ml streptomycin (Invitrogen). The aliquots of frozen cells were stored at -135C and used for the compound screening. All compounds were screened as titrations from 0.6 nM to 46 uM final concentration. Vasopressin was used to stimulate the ERK phosphorylation pathway. The ERK phosphorylation in cells was determined using an AlphaScreen assay kit provided by PerkinElmer. Data were normalized to the controls for basal activity (DMSO only) and 100% activation (25 nM vasopressin). AC50 values were determined from concentration-response data modeled with the standard Hill equation.
# (1) Seed 4 ul/well of resuspended frozen HEK293 cells containing 2000 cells in white 1536-well plates for overnight with 1% FBS at 37C under a humidified atmosphere containing 5% CO2 and 95% air.
# (2) Add 23 nL compounds in DMSO solution. The final titration was 0.6 nM to 46 uM.
# (3) Incubate at 37C for 30 min.
# (4) Dispense 0.5uL vasopressin (25 nM in final)
# (5) Incubate at 37C for 5 min.
# (6) Dispense 0.5uL of 1:2 diluted 5x lysis buffer.
# (7) Incubate at 37C for 10 min.
# (8) Dispense 1.5uL of mixture of activation buffer and reaction buffer with AlphaScreen beads (streptavidin donor beads and protein-A acceptor beads, 10 ng/well for each).
# (9) Incubate at room temperature for 5 hr.
# (10) Detect the assay plate in an EnVision plate reader (PerkinElmer) using the AlphaScreen detection mode.
# […]
# Potency is read from the fitted curve at half-maximal effect.
SMILES,Potency,"activity, negative = inhibition"
C[C@]12CC[C@H](O)CC1=CC[C@@H]1[C@H]2CC[C@]2(C)C(=O)CC[C@H]12,inactive,–
C[C@H](CCC(=O)O)[C@H]1CC[C@@H]2[C@H]3CC[C@H]4C[C@H](O)CC[C@@]4(C)[C@@H]3CC[C@@]21C,–,-8.67% [at 11.5 µM]
Clc1cccc(Cl)c1Cl,inactive,–
COC1CC(OC2CC[C@@]3(C=O)C4CC[C@]5(C)C(C6=CC(=O)OC6)CC[C@@]5(O)C4CC[C@]3(O)C2)OC(C)C1O (stereo not given in full),inactive,–
CN1[C@@H]2CC[C@H]1CC(NC(=O)c1nn(C)c3ccccc13)C2 (stereo not given in full),inactive,–
CC(C)C(N)C(=O)OCCOCn1cnc2c(=O)[nH]c(N)nc21 (stereo not given),inactive,–
CC(C)(Cc1c[nH]c2ccc(Cl)cc12)NCCOc1ccccc1OCC1CC1,39.8 µM (active),–
CNC(C)[C@@H](O)c1ccccc1 (stereo not given in full),inactive,–
CN1[C@@H]2CC[C@H]1CC(OC(=O)c1cc(Cl)cc(Cl)c1)C2 (stereo not given in full),inactive,–
O=[N+]([O-])c1ccc(Cl)c(Cl)c1,inactive,–
C[N+]1(C)C2CC(OC(=O)C(CO)c3ccccc3)CC1[C@@H]1O[C@H]21 (stereo not given in full),inactive,–
BrC1C(Br)C(Br)C(Br)C(Br)C1Br (stereo not given),inactive,–
CNCC[C@H](Oc1ccc(C(F)(F)F)cc1)c1ccccc1,inactive,–
CSC1=NP(=S)(SC)N(C)c2nc3n(c21)CCC3 (stereo not given),15.8 µM (active),–
N#Cc1c(Cl)c(Cl)c(Cl)c(C#N)c1Cl,2 µM (active),–
